Results filed as inconclusive are left out. Calls of active or inactive are those of the source. Calls come from the whole dose curve; as a rule, active = well fitted curve in the direction sought with a large enough effect; inconclusive = small, poorly fitted or top-dose-only effect, or another doubt; inactive = no such curve, though single readings can be large; an effect the other way counts as inactive or inconclusive.

The nature of test [1]: qHTS of pediatric cancer cell lines to identify multiple opportunities for drug repurposing: Primary screen for A673 cells (AID 1347092). Note: nearly all actives have a fitted effect of over 45% in size. Note: potency is the fitted concentration of half-maximal effect. The method, boiled down: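 Titration-based qHTS on A673 cells: MIPE compounds spanned 11 points (0.78 nM to 46 µM final), NPC compounds 8 points (0.59 nM to 46 µM final). Viability after 48 h was measured by ATP luminescence.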
On the technique in general: In qHTS, concentration-response curves come from the screen itself.

Test [2] can be described thus: qHTS of pediatric cancer cell lines to identify multiple opportunities for drug repurposing: Primary screen for SK-N-MC cells (AID 1347093). Note: potency is the fitted concentration of half-maximal effect. The method, boiled down: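 Metabolically active cells were quantified by ATP-dependent luminescence (CellTiter-Glo, 15 min at room temperature) following 48 h treatment. Cells had been plated at 500-1,000 per well and settled for 5 h beforehand.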

Test [3] can be described thus: qHTS of pediatric cancer cell lines to identify multiple opportunities for drug repurposing: Primary screen for BT-37 cells (AID 1347094). Note: potency is the fitted concentration of half-maximal effect. Summed up: (§1)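 CRCs from 8- or 11-point titrations (lowest final 0.59 nM NPC, 0.78 nM MIPE). Cell viability: CellTiter-Glo after 48 h incubation, 15 min room-temperature development, luminescence imaging.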
Test [4] in a line: qHTS of pediatric cancer cell lines to identify multiple opportunities for drug repurposing: Primary screen for NB-EBc1 cells (AID 1347095). The method, boiled down: as §1
Test [5] in a line: qHTS of pediatric cancer cell lines to identify multiple opportunities for drug repurposing: Primary screen for NB1643 cells (AID 1347099). Note: nearly all actives have a fitted effect of over 50% in size. Note: potency is the fitted concentration of half-maximal effect. The method, boiled down:
as §1

Test [6] in a line: qHTS of pediatric cancer cell lines to identify multiple opportunities for drug repurposing: Primary screen for LAN-5 cells (AID 1347100). The method, boiled down:
(§2)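 Viability after 48 h compound treatment at 37C, 500-1,000 cells/well, read as ATP luminescence with CellTiter-Glo. Primary screens used 11-point (MIPE, 0.78 nM-46 µM) or 8-point (NPC, 0.59 nM-46 µM) final concentrations; follow-up screens used 11-point dilutions.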

Test [7] can be described thus: qHTS of pediatric cancer cell lines to identify multiple opportunities for drug repurposing: Primary screen for Rh18 cells (AID 1347102). Note: nearly all actives have a fitted effect of over 65% in size. The method, boiled down: as §2
The nature of test [8]: qHTS of pediatric cancer cell lines to identify multiple opportunities for drug repurposing: Primary screen for OHS-50 cells (AID 1347103). Note: nearly all actives have a fitted effect of over 40% in size. Note: potency is the fitted concentration of half-maximal effect. The method, boiled down:
(§3)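 Cells (500-1,000/well) rested 5 h, then received compounds for 48 h; metabolically active cells were measured by CellTiter-Glo luminescence. Final concentrations spanned up to 46 µM (MIPE, 11-point) or 0.59 nM-46 µM (NPC, 8-point) in primary screens, 11-point in follow-ups.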

Test [9] is described as follows: qHTS of pediatric cancer cell lines to identify multiple opportunities for drug repurposing: Primary screen for RD cells (AID 1347104). Note: nearly all actives have a fitted effect of over 55% in size. Note: potency is the fitted concentration of half-maximal effect. The method, boiled down:
as §1

A short description of test [10]: qHTS of pediatric cancer cell lines to identify multiple opportunities for drug repurposing: Primary screen for MG 63 (6-TG R) cells (AID 1347105). Note: nearly all actives have a fitted effect of over 50% in size. The method, boiled down:
as §1

The nature of test [11]: qHTS of pediatric cancer cell lines to identify multiple opportunities for drug repurposing: Primary screen for control Hh wild type fibroblast cells (AID 1347106).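 Note: series mostly up to about 46 µM; a drop in luminescence marks cytotoxicity and a rise apparent proliferation; nearly all actives have a fitted effect of over 55% in size.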 The method, boiled down:
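Cells (500-1,000/well) in growth media were settled 5 h at 37 degrees C, then given compounds for 48 h. Viability was read as CellTiter-Glo luminescence. Primary runs used MIPE at 11 points (0.78 nM-46 µM) and NPC at 8 points (0.59 nM-46 µM); follow-ups used 11 points.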

The nature of test [12]: qHTS of pediatric cancer cell lines to identify multiple opportunities for drug repurposing: Primary screen for Rh30 cells (AID 1347107). Note: series mostly up to about 46 µM; nearly all actives have a fitted effect of over 75% in size. The method, boiled down:
as §2

A short description of test [13]: qHTS of pediatric cancer cell lines to identify multiple opportunities for drug repurposing: Primary screen for Rh41 cells (AID 1347108).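 Note: series mostly up to about 46 µM; luminescence drop marks cytotoxic hits; nearly all actives have a fitted effect of over 70% in size.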 The method, boiled down:
as §1

Test [14] can be described thus: qHTS of pediatric cancer cell lines to identify multiple opportunities for drug repurposing: Primary screen for Saos-2 cells (AID 1347097). Note: nearly all actives have a fitted effect of over 40% in size. Note: potency is the fitted concentration of half-maximal effect. The method, boiled down: as §1
Test [15] can be described thus: qHTS of pediatric cancer cell lines to identify multiple opportunities for drug repurposing: Primary screen for SK-N-SH cells (AID 1347098). Note: nearly all actives have a fitted effect of over 65% in size. Note: potency is the fitted concentration of half-maximal effect. The method, boiled down: as §3
Test [16] in a line: qHTS of pediatric cancer cell lines to identify multiple opportunities for drug repurposing: Primary screen for BT-12 cells (AID 1347101). Note: nearly all actives have a fitted effect of over 25% in size. Summed up: as §3
Test [17] can be described thus: qHTS of pediatric cancer cell lines to identify multiple opportunities for drug repurposing: Primary screen for U-2 OS cells (AID 1347096). Note: nearly all actives have a fitted effect of over 50% in size. The method, boiled down: as §2

Regarding `CCOC(=O)c1cnc2c(cnn2CC)c1NN=C(C)C`, the Potency result in [1], in test [2], in [3], in [4], in test [5] and in test [6] was “inactive” each time. The Potency entry in test [7], in test [8], in test [9], in test [10], in [12] and in test [13] was “inactive” throughout. Further, the compound was classed as inactive in [11].

As to `NC(=Nc1ccccc1)Nc1ccccc1`, the Potency result in test [1], in test [2], in [3], in test [4], in test [14] and in [15] was “inactive” throughout. The Potency result in test [5], in test [6], in test [16], in test [7], in test [8] and in [9] was “inactive” in each case. Also, the Potency entry in test [10], in [12] and in [13] was “inactive” in each case. The compound was called inactive in test [11].

As to `CC(=O)Nc1nnc(S(N)(=O)=O)s1`, the Potency entry in [1], in test [2], in test [3], in [4], in test [15] and in test [5] was “inactive” in each case. The Potency entry in test [6], in test [16], in test [7], in test [8], in test [9] and in test [10] was “inactive” each time. The Potency entry in [12] and in test [13] was “inactive” throughout. In addition, in [11], the result was inactive.

For `CN(C)CC[C@@H](c1ccc(Br)cc1)c1ccccn1`, the Potency entry in test [1], in test [2], in test [3], in test [4], in test [14] and in test [15] was “inactive” in each case. In addition, the Potency entry in [5], in [6], in [16], in test [7], in test [9] and in test [12] was “inactive” in each case. Also, the Potency result in test [13] is “inactive”. The call in test [11] was inactive.

As to `COc1ccc(CN(CCN(C)C)c2ccccn2)cc1`, the Potency entry in test [1], in test [2], in test [3], in [4], in test [14] and in [15] was “inactive” in each case. Further, the Potency entry in test [5], in test [6], in [16], in test [7], in test [8] and in [9] was “inactive” in each case. The Potency entry in test [10], in test [12] and in test [13] was “inactive” each time. The call in test [11] was inactive.

For `C[N+](C)(C)CCOC(N)=O`, the Potency result in [1], in test [2], in test [3], in [17], in [14] and in test [15] was “inactive” in each case. Moreover, the Potency entry in test [5], in [6], in test [16], in test [7], in [8] and in test [9] was “inactive” in each case. Further, the Potency result in test [10], in [12] and in test [13] was “inactive” each time. Besides, the compound was called inactive in test [11].

Consider `C[C@]12CCC(=O)C=C1CC[C@@H]1[C@@H]2C(=O)C[C@@]2(C)[C@H]1CC[C@]2(O)C(=O)CO`, for which the Potency entry in test [1], in test [2], in test [3], in test [17], in test [14] and in [15] was “inactive” throughout. Moreover, the Potency entry in [5], in test [6], in [16], in [7], in test [8] and in test [9] was “inactive” throughout. Moreover, the Potency result in [10], in test [12] and in [13] was “inactive” each time. Besides, in test [11], the compound was classed as inactive.

Take `Cc1cc(C)c(/C=C2\C(=O)Nc3ccccc32)[nH]1`: the Potency result in test [1], in test [3], in [4], in test [17], in test [15] and in test [5] was “inactive” in each case. Besides, the Potency result in [6], in test [7], in test [9], in test [10], in test [12] and in test [13] was “inactive” each time. Further, the Potency in test [2] is 18.8 µM (active); in test [8], 15.5 µM (active). Further, in test [11], the call was inactive.

Turning to `Cc1ccc(=O)n(-c2ccccc2)c1`, the Potency entry in test [1], in [2], in test [3], in test [4], in [14] and in test [15] was “inactive” in each case. In addition, the Potency entry in test [5], in [6], in test [16], in test [7], in test [8] and in [9] was “inactive” each time. Besides, the Potency result in test [12] and in test [13] was “inactive” in each case. In test [11], the compound was classed as inactive.

Take `CC(C)[N+](C)(CCOC(=O)C1c2ccccc2Oc2ccccc21)C(C)C`: the Potency result in test [1], in test [2], in [3], in [17], in test [14] and in [15] was “inactive” each time. Moreover, the Potency entry in test [5], in [6], in test [7], in test [8], in test [9] and in test [10] was “inactive” each time. In addition, the Potency entry in test [12] and in [13] was “inactive” in each case. Further, in [11], the outcome was inactive.

`CC(C)COCC(CN(Cc1ccccc1)c1ccccc1)N1CCCC1` (configuration not stated): the Potency in test [1] is 26.6 µM (active); in test [2], 16.8 µM (active); in test [3], 27.6 µM (active); in test [14], 26.6 µM (active); in [15], 27.3 µM (active); in test [5], 29.9 µM (active). Also, the Potency is 19.5 µM (active) in [8] and 26.6 µM (active) in test [9]. Moreover, in test [11], the result was inactive.

Regarding `CN1CCN(C2=Nc3ccccc3Oc3ccc(Cl)cc32)CC1`, the Potency result in [1], in test [2], in test [4], in [17], in [15] and in test [5] was “inactive” throughout. Besides, the Potency result in [6], in test [7], in test [9], in test [12] and in [13] was “inactive” in each case. Further, in test [11], the result was inactive.

Take `CCCCNC(=O)NS(=O)(=O)c1ccc(C)cc1`: the Potency entry in [1], in test [3], in test [4], in test [17], in test [14] and in test [15] was “inactive” in each case. Also, the Potency result in [5], in test [6], in test [16], in test [7], in test [8] and in test [9] was “inactive” throughout. The Potency result in test [12] and in [13] was “inactive” each time. For the same compound, the result in [11] was inactive.

Values taken from PubChem BioAssay (NCATS).
